# Screening results as filed in PubChem.
# Rows were chosen to be rich in hits. Some 1.7% of all compounds tested hit in one or more screens of this group.
# SSB-PriA inh – inhibitors of Klebsiella pneumoniae PriA binding to SSB C-terminal tail, primary screen, biochemical, AlphaScreen; inhibition, % at 33 µM; AlphaScreen SSBct-PriA binding, biotinylated peptide; hit rate 0.6% among 430,000; PriA–SSB C-terminal tail interaction (Klebsiella pneumoniae); in the data active = inhibition mostly above about 37%, no sharp cut-off; inactive = mostly below about 20%;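 note: plate controls were negative control peptide for no effect and reference peptide for full effect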
# CCHFV vOTU inh – CCHFV vOTU protease inhibitors, primary screen, biochemical, Pep-AMC substrate, fluorescence; Crimean-Congo hemorrhagic fever virus L polyprotein viral ovarian tumor (vOTU) protease …; inhibition, % at 11.5 µM; hit rate 0.55% among 370,000; AID 651958, 2012; in the data active = inhibition above about 30%; note: 0% = vehicle wells with enzyme and 100% = no enzyme wells
# VHR inh abs – VHR1 phosphatase inhibitors, primary screen, biochemical, absorbance, uHTS; recombinant VHR phosphatase, pNPP absorbance; inhibition, % at 13.3 µM; hit rate 0.52% among 290,000; in the data active = inhibition above about 50%
# Target sequence (P51452 whole entry, looked up): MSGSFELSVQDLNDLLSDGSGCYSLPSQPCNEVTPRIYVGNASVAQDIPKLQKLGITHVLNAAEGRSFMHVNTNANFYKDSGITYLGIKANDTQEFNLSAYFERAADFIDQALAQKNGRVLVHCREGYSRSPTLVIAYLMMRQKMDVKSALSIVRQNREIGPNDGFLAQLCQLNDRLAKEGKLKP
# RecA splice inh – Mtb RecA intein splicing inhibitors, primary screen, biochemical, fluorescence, HTS; cell-free RecA intein splicing; inhibition, % (concentration not given with the values); hit rate 0.75% among 290,000; AID 2221, 2009; in the data active = inhibition above about 30%;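 note: 0% = vehicle wells and 100% = reference inhibitor control wells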
# 3CLpro inhibitor – SARS-CoV 3CLpro protease inhibitors, primary screen, biochemical, quenched FRET. Replicase polyprotein 1ab (Severe acute respiratory syndrome coronavirus), P0C6X7. recombinant SARS-CoV 3CLpro, quenched FRET peptide cleavage. inhibition, % at 6 µM. hit rate 0.14% among 290,000. AID 1706, 2009; in the data active = inhibition above about 12%
# Starred values were filed as active, the others as inactive; . = no result given; ! = not confirmed by another sample.
SMILES,SSB-PriA inh,CCHFV vOTU inh,VHR inh abs,RecA splice inh,3CLpro inhibitor
C=C1CC[C@@]2(O)[C@H]3Cc4ccc(O)c5c4[C@@]2(CCN3CC2CC2)[C@H]1O5,41.0*,.,0.9,-2.8,-4.8
O=C(CSc1nc(-c2ccccc2)cs1)Nc1ccccc1[N+](=O)[O-],48.4*,0.8,-7.5,14.2,2.4
Cc1ccc(C(=O)N/N=C/c2ccc(-c3ccccc3[N+](=O)[O-])o2)cn1,.,28.8,-7.5,61.5*,2.0
CCOC(=O)N1CCCSCC1CN1CCCC1 (centres undefined),-3.0,.,.,.,.
CCc1ccc(/C=C(/C#N)C(N)=S)cc1,38.0*!,8.7,2.6,1.0,-1.3
N#Cc1c(N=Cc2ccc([N+](=O)[O-])cc2)sc2c1CCCC2,-6.0,.,.,.,.
COc1ccccc1C1CCN(C(=O)C2CCCCC2)CC1,41.1*,9.2,1.6,4.6,1.2
CC(C)(C)C1CCC(=NNc2ccc(S(N)(=O)=O)cc2[N+](=O)[O-])CC1 (centres undefined),44.6*,7.1,6.8,-1.4,7.9
O=C(C(=O)N1CCC(CNS(=O)(=O)c2cc(C(F)(F)F)cc(C(F)(F)F)c2)CC1)c1cc2ccccc2o1,.,2.5,.,.,.
COc1ccc(/C(O)=C2/C(=O)C(=O)N(CCCN(C)C)C2c2cccc(Cl)c2)cc1OC (centres undefined),.,34.3*,7.6,-0.2,5.3
CCOc1cc(C2C(C#N)=C(N)OC(C)=C2C(C)=O)cc(Br)c1O (centres undefined),-9.6,-13.4,50.0*,0.2,-0.8
COc1ccc(S(=O)(=O)OCCN2C(=O)c3ccccc3C2=O)cc1OC,-10.0,.,.,.,.
O=[N+]([O-])c1ccc2c(c1Nc1ccc(Br)cc1)=NC1(CCCCC1)N=2,27.6,.,.,.,.
CCOC(=O)CC(N)=NNC(=O)c1ccc(Cl)cc1Cl,5.0,.,.,.,.
CN(C)CCN(C(=O)c1ccc2ccccc2c1)c1nc2ccc(F)cc2s1,44.0*!,.,29.8,6.1,-1.6
Cc1ccccc1C(=O)Nc1nc(-c2cc(Cl)ccc2Cl)cs1,-7.0,.,.,.,.
CC(C)Oc1ccc(CCC(=O)N/N=C/c2ccc3c(c2)OCO3)cc1,.,-8.0,50.7*,-0.4,-2.0
Cc1oc(-c2ccc(OC(C)C)cc2)nc1Cn1c(=O)n(C(C)C)c(=O)c2ccccc21,-8.0,.,.,.,.
CNC(=O)Cc1csc(NC(=O)c2ccc(-n3cncn3)nn2)n1,-17.0,.,.,.,.
Cc1c(C#N)c(NC(=O)CCl)n(Cc2ccc(F)cc2)c1C,-10.9,-6.0,16.0,56.5*,1.1
COc1cc(C2C(=C(O)c3ccccc3)C(=O)C(=O)N2c2nc(C)c(C)s2)ccc1O (centres undefined),0.0,.,.,.,.
O=C(Nc1ccc2c(c1)N(C(=O)c1cccs1)CC2)c1csc(-c2ccccc2)n1,4.0,.,.,.,.
Cc1ccc(N2C(=O)C(Cl)=C(N3CCCCCC3)C2=O)cc1,-48.6,1.2,-20.5,8.9,-1.9
CCOC(=O)C1CCN(Cc2ccc(O)c3ncccc23)CC1,93.6*,-3.7,22.6,.,-6.9
O=C(Cc1cc(=O)[nH]c(SCc2ccccc2F)n1)N1CCCC1,-8.0,.,.,.,.
SMILES,SSB-PriA inh,CCHFV vOTU inh,VHR inh abs,RecA splice inh,3CLpro inhibitor
CN1C(=O)CC(Nc2cccc3cccc(N)c23)C1=O (centres undefined),6.4,.,58.3*,-1.3,-2.5
CCCS(=O)(=O)NCc1ccnc(-c2ccsc2)c1,-4.0,.,.,.,.
CCOC(=O)CC1=NN(c2ccccc2)C(=O)C1,-15.6,1.6,21.2,65.9*,4.1
O=C(CSc1n[nH]c(-c2ccncc2)n1)Nc1cccc(Cl)c1,30.4,.,.,.,.
CCC(C(=O)Nc1cc(C)nn1-c1nc(-c2ccc3c(c2)OCO3)cs1)c1ccccc1 (centres undefined),-8.0,.,.,.,.
CC(CCc1ccccc1)NC(=O)c1ccc(NC(=O)c2cccc(Br)c2)cc1 (centres undefined),-7.6,11.1,28.6,1.9,-1.3
O=C(CSc1nnc(CNC(=O)c2cccs2)o1)Nc1ccc(OC(F)(F)F)cc1,-18.0,.,.,.,.
O=C(CSc1nccn1-c1ccccc1)NO,-9.2,11.0,26.2,-4.9,-0.6
Cc1cc(C(=O)NCCCOC(C)C)c2ccccc2n1,-16.9,-16.8,50.3*,-0.5,-2.2
O=C(NCCCN1CCOCC1)c1cc2ccccc2oc1=O,-15.6,-5.2,2.7,-0.9,1.7
Cc1c(C(=O)N2CCN(C)CC2)oc2ccc(Br)cc12,-16.3,-8.6,14.9,1.3,4.6
CC(=O)N1CCc2c(sc(NC(=O)Cc3ccc(F)cc3)c2C(N)=O)C1,0.2,13.0,1.8,-1.6,1.5
O=C(NCC1CCCN1c1ccccc1)Nc1ccc(F)cc1 (centres undefined),19.0,.,.,.,.
COc1ccc(N=C2SC(c3ccccc3)(C(F)(F)F)NC(=O)N2c2ccc(OC)cc2)cc1 (centres undefined),0.0,.,.,.,.
COc1ccc2sc(N(Cc3ccccn3)C(=O)c3cccs3)nc2c1,-20.0,.,.,.,.
COc1cc(NS(=O)(=O)c2ccc(NC(=O)CSc3nnc(-c4ccncc4)o3)cc2)nc(OC)n1,-21.0,.,.,.,.
CN(C)S(=O)(=O)NC1CC(=O)N(c2ccc(Cl)cc2)C1 (centres undefined),4.0,.,.,.,.
O=C(CSc1nc2ccccc2[nH]1)c1c[nH]c2ccccc12,64.7*,-2.5,1.4,4.7,1.3
S=C(N=Nc1ccccc1)NNc1ccccc1,71.9*,-3.5,0.9,0.9,-2.7
CCOc1ccccc1NC1=NCC(=O)N1Cc1ccc(F)cc1,-4.0,5.0,53.4*,-2.7,-2.1
CC1(C)C(/C=C/C=C/C=C/C=C2\N(CCCCS(=O)(=O)O)c3ccc4ccccc4c3C2(C)C)=[N+](CCCCS(=O)(=O)[O-])c2ccc3ccccc3c21,75.1*,.,.,.,.
Oc1ccc(Cc2ccc(O)c3ncccc23)c2cccnc12,72.4*,.,.,.,.
Cn1nccc1C(=O)Nc1nc(-c2ccc3ccccc3c2)cs1,6.0,.,.,.,.
Cc1ccc(NC(=S)NC(NC(=O)c2ccccc2C)C(Cl)(Cl)Cl)c(C)c1 (centres undefined),8.2,15.2,2.2,12.6,12.8*
CCOC(=O)C1CCCN(c2ncnc3nc[nH]c23)C1 (centres undefined),3.0,.,.,.,.
SMILES,SSB-PriA inh,CCHFV vOTU inh,VHR inh abs,RecA splice inh,3CLpro inhibitor
O=C(c1cc(-c2ccco2)[nH]n1)N1CCN(Cc2cnc3ccccn23)CC1,3.0,.,.,.,.
O=C(NC(=S)N1CCN(c2ccc(Cl)cc2[N+](=O)[O-])CC1)c1cccs1,38.9*,.,-4.3,18.0,1.8
CCc1ccc(NC(=O)CSc2ncc(S(=O)(=O)c3ccc(C)cc3C)c(=O)[nH]2)cc1,69.0*,.,.,.,.
O=C(C1c2ccccc2Oc2ccccc21)N1CCN=C1SCc1ccc([N+](=O)[O-])cc1,-2.0,.,.,.,.
CCSc1ccc2c(c1)N(CCCN1CCN(C)CC1)c1ccccc1S2,43.0*,2.4,.,.,.
Cc1ccc(C)c(C(O)=C2C(=O)C(=O)N(CCN3CCOCC3)C2c2ccccc2F)c1 (centres undefined),48.0*,.,.,.,.
COC(=O)c1cn(C)c(=O)cc1OC,-4.0,.,.,.,.
Oc1ccc(C=NNc2ccnc3cc(Cl)ccc23)cc1O,47.3*,.,.,.,.
O=C(CN1CCCC1)Nc1sc2c(c1C(=O)Nc1ccc(Br)cc1)CCC2,75.5*,-2.6,24.0,0.8,-0.5
COc1cccc2cc(-c3csc(NC(=O)c4ccc([N+](=O)[O-])s4)n3)oc12,1.0,.,.,.,.
COc1ccc(Cl)cc1C(=O)Nc1ccc2c(c1)CN(C(=O)c1ccco1)CC2,-5.0,.,.,.,.
COc1cc(/C=C/c2sc3ccccc3[n+]2CCCS(=O)(=O)[O-])ccc1O,-6.5,19.0,38.0,35.9*,-4.9
